Assay results: PubChem BioAssay
A number with no mark means an inactive call. Active and inactive are the calls of the source. Cut-off read from the data, not from the text of the source, unless noted: active = inhibition above about 33%; inactive = the rest.

Tests used:
[1] = StAR promoter reporter inhibitors, counter-screen for LRH-1 inverse agonist project, cell-based, luminescence, high throughput (AID 651611; in the data active = inhibition above about 28%); details: StAR promoter luciferase reporter counterscreen, at 3.6 µM, stronger effect = higher value
[2] = target: Nuclear receptor subfamily 5 group A member 2 (Homo sapiens) (UniProt O00482); experiment: LRH-1 (NR5A2) inverse agonists, retest, confirmation, cell-based, luminescence (AID 651613; in the data active = inhibition above about 42%;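 note: HEK293T cells co-transfected with LRH-1 and StAR promoter luciferase reporter; 0% = vehicle wells and 100% = parental cells lacking receptor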); details: cell-based LRH-1 luciferase reporter, inverse agonism; at 3.6 µM; stronger effect = higher value
[3] = target: Steroidogenic factor 1 (Homo sapiens) (UniProt Q13285); experiment: SF1 (NR5A1) inverse agonists, counter-screen for LRH-1 inverse agonist project, cell-based, luminescence, high throughput (AID 651614; in the data active = inhibition above about 44%;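 note: cells cotransfected with StAR promoter reporter and SF1 expression vector; 0% = vehicle on cells with receptor and 100% = vehicle on cells lacking receptor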); details: cell-based SF1 luciferase reporter, at 3.6 µM, stronger effect = higher value
[4] = VP16 transactivation reporter inhibitors, counter-screen for LRH-1 inverse agonist project, cell-based, luminescence, high throughput (AID 651615); details: Gal4-VP16 luciferase reporter cells, at 3.6 µM, stronger effect = higher value

Chain of Nuclear receptor subfamily 5 group A member 2 (Homo sapiens) (O00482 whole entry, looked up): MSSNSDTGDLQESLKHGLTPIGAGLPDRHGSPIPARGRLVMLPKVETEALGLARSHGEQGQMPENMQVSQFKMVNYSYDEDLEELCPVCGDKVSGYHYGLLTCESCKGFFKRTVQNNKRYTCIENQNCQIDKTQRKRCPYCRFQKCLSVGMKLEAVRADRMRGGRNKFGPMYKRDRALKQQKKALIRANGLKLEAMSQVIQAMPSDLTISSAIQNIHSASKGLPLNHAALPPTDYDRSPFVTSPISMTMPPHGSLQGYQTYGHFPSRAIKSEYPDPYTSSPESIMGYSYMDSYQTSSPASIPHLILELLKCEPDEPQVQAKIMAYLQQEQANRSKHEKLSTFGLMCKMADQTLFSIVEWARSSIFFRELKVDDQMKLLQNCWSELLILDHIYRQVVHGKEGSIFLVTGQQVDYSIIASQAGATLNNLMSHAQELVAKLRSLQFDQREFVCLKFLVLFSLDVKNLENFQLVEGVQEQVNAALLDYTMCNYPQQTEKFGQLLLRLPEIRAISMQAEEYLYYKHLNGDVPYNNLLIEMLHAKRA
Chain of Steroidogenic factor 1 (Homo sapiens) (Q13285 whole entry, looked up, the tested form may be a part): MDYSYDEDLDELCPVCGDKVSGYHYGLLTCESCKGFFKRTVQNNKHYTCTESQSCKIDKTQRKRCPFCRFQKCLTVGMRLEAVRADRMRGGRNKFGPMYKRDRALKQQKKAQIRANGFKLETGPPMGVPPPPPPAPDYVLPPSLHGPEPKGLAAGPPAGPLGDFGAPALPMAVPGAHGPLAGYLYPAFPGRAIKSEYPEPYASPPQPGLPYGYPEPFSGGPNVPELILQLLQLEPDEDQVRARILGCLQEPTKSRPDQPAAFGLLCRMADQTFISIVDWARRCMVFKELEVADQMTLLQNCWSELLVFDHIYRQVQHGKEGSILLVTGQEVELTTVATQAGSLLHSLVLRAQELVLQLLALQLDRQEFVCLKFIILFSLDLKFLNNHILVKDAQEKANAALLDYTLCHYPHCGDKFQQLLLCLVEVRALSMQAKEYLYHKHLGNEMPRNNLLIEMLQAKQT

## CC1(C)Cc2ccccc2/C(=C/C(=O)c2ccccc2)N1
[1]
  inhibition: 0.1%
[2]
  inhibition: 39%
[3]
  inhibition: 36.2%
[4]
  inhibition: 15.6%

## CC1(C)Cc2ccccc2-c2nnnn21
[1]
  inhibition: 3.18%
[2]
  inhibition: 14.1%
[3]
  inhibition: 2.39%
[4]
  inhibition: -5.72%

## COc1ccc(OC)c(C2NC(=O)c3sc(=S)n(-c4ccccc4)c3N2)c1 (stereo unspecified)
[1]
  inhibition: 10.5%
[2]
  inhibition: 53.5% (active)
[3]
  inhibition: 45.4% (active)
[4]
  inhibition: -4.35%

## NC(=S)Nc1ccc(Oc2ccc(NC(N)=S)cc2)cc1
[1]
  inhibition: 5.35%
[2]
  inhibition: 31.2%
[3]
  inhibition: 40%
[4]
  inhibition: -6.09%

## Cc1cc(=O)oc2cc(OCC(=O)N3CCN(C(=O)C4COc5ccccc5O4)CC3)ccc12 (stereo unspecified)
[1]
  inhibition: 21.1%
[2]
  inhibition: 49% (active)
[3]
  inhibition: 42.1%
[4]
  inhibition: -11%

## COc1cc(C(=O)Nc2ccccc2C2COC(=O)C2=N)cc(OC)c1OC (stereo unspecified)
[1]
  inhibition: 8.92%
[2]
  inhibition: 45.5% (active)
[3]
  inhibition: 45.2% (active)
[4]
  inhibition: -1.69%

## CCn1cc(CN(C)S(=O)(=O)c2ccc3ccccc3c2)c(C)n1
[1]
  inhibition: -0.8%
[2]
  inhibition: 50.9% (active)
[3]
  inhibition: 52.5% (active)
[4]
  inhibition: 40.2% (active)

## CCCc1cc(=O)oc2c(C)c(OCC(=O)NCCCn3ccnc3)ccc12
[1]
  inhibition: -1.87%
[2]
  inhibition: 47.8% (active)
[3]
  inhibition: 35.9%
[4]
  inhibition: -19.5%

## NC(=S)N/N=C/c1ccc(C(F)(F)F)cc1
[1]
  inhibition: -1.87%
[2]
  inhibition: 48.1% (active)
[3]
  inhibition: 44.6% (active)
[4]
  inhibition: 9.68%

## N#Cc1c2c(c(NCCOCCO)n3c1nc1ccccc13)CCCC2
[1]
  inhibition: 4.14%
[2]
  inhibition: 40.5%
[3]
  inhibition: 31.7%
[4]
  inhibition: -0.15%

## COc1ccc(S(=O)(=O)N2CCCCC2)cc1NC(=O)c1ccc([N+](=O)[O-])o1
[1]
  inhibition: 25.8%
[2]
  inhibition: 74.9% (active)
[3]
  inhibition: 68.1% (active)
[4]
  inhibition: 18.6%

## Cc1cc2nc(C3CCCCC3)c(Cc3ccsc3)n2c(C)c1Br
[1]
  inhibition: 4.75%
[2]
  inhibition: 36.2%
[3]
  inhibition: 37.7%
[4]
  inhibition: 22.4%

## O=C(Nc1ccc(N2CCN(C(=O)c3ccccc3)CC2)cc1)c1ccc([N+](=O)[O-])o1
[1]
  inhibition: 22.4%
[2]
  inhibition: 64.8% (active)
[3]
  inhibition: 66.6% (active)
[4]
  inhibition: -9.49%

## COc1cc2c(cc1OC)CN(C(=O)c1ccc([N+](=O)[O-])o1)CC2
[1]
  inhibition: 12.4%
[2]
  inhibition: 65.1% (active)
[3]
  inhibition: 64.4% (active)
[4]
  inhibition: 7.13%

## Cc1ccc(NC(=O)CCl)c(C)c1
[1]
  inhibition: 35% (active)
[2]
  inhibition: 59.3% (active)
[3]
  inhibition: 63.2% (active)
[4]
  inhibition: -43.6%

## O=C(Nc1nccs1)c1ccc(S(=O)(=O)NCC2CCCCC2)cc1
[1]
  inhibition: 6.64%
[2]
  inhibition: 41.7% (active)
[3]
  inhibition: 42.4%
[4]
  inhibition: 33.3% (active)

## Cc1cccc(NC(=O)CSc2ccc(-c3ccco3)nn2)c1C
[1]
  inhibition: 4.66%
[2]
  inhibition: 44.6% (active)
[3]
  inhibition: 39.2%
[4]
  inhibition: -3.56%

## COc1ccc(OC)c(-n2c(-c3ccc(S(C)(=O)=O)cc3)cc(C=O)c2C)c1
[1]
  inhibition: 25%
[2]
  inhibition: 48.2% (active)
[3]
  inhibition: 55.3% (active)
[4]
  inhibition: -41.9%

## O=C(CSc1nc2cccc(F)c2c(=O)n1-c1ccccc1)Nc1ccc2c(c1)CCC2
[1]
  inhibition: 19.2%
[2]
  inhibition: 57.3% (active)
[3]
  inhibition: 57.5% (active)
[4]
  inhibition: -5.06%

## COc1ccc(CCNC(=O)COC(=O)C23CC4CC(CC(Br)(C4)C2)C3)cc1
[1]
  inhibition: 4.42%
[2]
  inhibition: 53.8% (active)
[3]
  inhibition: 53.9% (active)
[4]
  inhibition: 4.71%

## O=[N+]([O-])c1ccc(N2CCCC2)cc1NC1CC1
[1]
  inhibition: 0.53%
[2]
  inhibition: 47.1% (active)
[3]
  inhibition: 47.3% (active)
[4]
  inhibition: -3.08%

## CCOC(=O)C(C)Oc1cccc2c(=O)n(CC(=O)Nc3ccc4c(c3)OCCO4)ccc12 (stereo unspecified)
[1]
  inhibition: 5.33%
[2]
  inhibition: 58.5% (active)
[3]
  inhibition: 51.7% (active)
[4]
  inhibition: -1.21%

## CCOC(=O)c1c(N)n(CCOC(=O)c2cccs2)c2nc3ccccc3nc12
[1]
  inhibition: 0.69%
[2]
  inhibition: 21.6%
[3]
  inhibition: 23.7%
[4]
  inhibition: -11.6%

## COc1ccc2nc(N3CCC(O)CC3)c(C#N)cc2c1
[1]
  inhibition: -24.2%
[2]
  inhibition: 43.6% (active)
[3]
  inhibition: 44.9% (active)
[4]
  inhibition: -30.6%
